From the supplement of paper PMC3334620
In all, about 33,000 sequences were measured (“E-score (-0.5 to 0.5)”: median about -0.036, highest 2% from about 0.37 on). The sample holds the highest values, similar sequences and a random draw of the others, so the mix is not that of the screen.

These sequences were tested against T1, Yer064c (UniProt P40041) (assay: PBM E-score (8-mer binding enrichment) (E-score (-0.5 to 0.5)); higher = stronger / more preferred TF binding). Settings: protein concentration: 200 nM; construct: GST-full length.
T1 sequence: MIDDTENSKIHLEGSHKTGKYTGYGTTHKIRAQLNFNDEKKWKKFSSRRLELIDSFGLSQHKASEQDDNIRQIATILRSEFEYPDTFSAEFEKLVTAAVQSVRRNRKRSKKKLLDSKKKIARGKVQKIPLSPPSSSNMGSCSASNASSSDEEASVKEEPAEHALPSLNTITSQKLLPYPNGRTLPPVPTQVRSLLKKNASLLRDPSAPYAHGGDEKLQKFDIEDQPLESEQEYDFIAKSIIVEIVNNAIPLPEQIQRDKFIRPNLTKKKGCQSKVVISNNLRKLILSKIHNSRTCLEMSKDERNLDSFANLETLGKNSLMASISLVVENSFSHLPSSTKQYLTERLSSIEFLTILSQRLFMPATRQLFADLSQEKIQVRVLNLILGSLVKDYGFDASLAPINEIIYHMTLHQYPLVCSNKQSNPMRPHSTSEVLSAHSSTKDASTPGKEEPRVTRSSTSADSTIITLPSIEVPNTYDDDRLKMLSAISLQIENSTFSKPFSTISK
In short: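 E-scores (a modified Wilcoxon-Mann-Whitney statistic) were assigned by the Universal PBM Analysis Suite to every ungapped eight-base word pooled with its reverse complement. The input came from universal all-10-mer Agilent arrays made double-stranded by primer extension and probed with GST-tagged yeast transcription factors at about 100-200 nM. Fluorescent anti-GST detected bound protein, and masliner normalised the scans.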

| Sequence | PBM E-score |
| --- | --- |
| AACCCCAG | -0.047 |
| CCAGCACC | -0.231 |
| AGGACTAT | 0.31 |
| CGTCACAG | -0.031 |
| ATTTAGTA | 0.253 |
| CATTAATC | 0.271 |
| GAAAATAA | 0.133 |
| AGAGGTGC | -0.25 |
| AGTCACAG | 0.467 |
| CTCGGCCC | -0.206 |
| AATTCCCC | -0.128 |
| ACATGAGT | 0.375 |
| CAGTCATA | 0.448 |
| ACCCAACA | -0.144 |
| AAGACTGC | 0.137 |
| AATCAGAT | 0.329 |
| ACGCGTGC | -0.0231 |
| CCTTAGAC | 0.063 |
| AGACTCCC | 0.32 |
| GAGTCTCA | 0.411 |
| CATTCACA | -0.00304 |
| AATTCGGT | 0.107 |
| GATTAACC | 0.294 |
| ATGTCTCC | 0.216 |
| GCCTGCGA | -0.22 |

| Sequence | PBM E-score |
| --- | --- |
| CAGTCAAC | 0.36 |
| AGACTATG | 0.319 |
| CGACTCCA | 0.378 |
| ATTCACTC | 0.0742 |
| GCATATGA | 0.14 |
| CAATCACG | 0.296 |
| CAGTAGTC | 0.403 |
| GGTGACCA | 0.0718 |
| CAGACACG | -0.14 |
| GACAGTTA | -0.103 |
| GCGTAGCC | 0.074 |
| TACTAACA | 0.0931 |
| AGGGACTA | 0.222 |
| GCCAACCC | -0.343 |
| AACGAGTT | 0.0273 |
| CCTTGGAA | -0.185 |
| AGGAGTAA | 0.177 |
| CCGACTAA | 0.358 |
| GCGTCACA | -0.13 |
| AAAACTCT | -0.168 |
| GGGAGTTA | -0.0443 |
| ATGGTGCC | -0.358 |
| GAGTCTCC | 0.419 |
| AGACCCGG | -0.0102 |
| CGATCGTA | 0.05 |

| Sequence | PBM E-score |
| --- | --- |
| ATTGAATC | 0.375 |
| TACTAGTA | 0.216 |
| CGCGACTA | 0.397 |
| CGGCAAAA | -0.235 |
| ACTCAACG | 0.288 |
| CAGTCCTA | 0.183 |
| CGCGTAAC | -0.139 |
| CACGTGAG | 0.0942 |
| CGTCTTCC | -0.0994 |
| CTTACCGA | -0.0159 |
| AAGATTCA | 0.37 |
| AGCGACGC | -0.273 |
| AGTGACGA | 0.218 |
| ACGCTGTA | -0.00895 |
| GGGAATGA | 0.0959 |
| GCAATGCC | -0.31 |
| CCTCAGTC | 0.326 |
| TAGTCAAA | 0.417 |
| TGATTAAA | 0.418 |
| CTCGTAAC | 0.0792 |
| GGGCACCC | -0.269 |
| AAAGTCAT | 0.455 |
| ATGTCATG | 0.214 |
| AAGTCAGA | 0.341 |
| CAGTAGCC | -0.116 |

| Sequence | PBM E-score |
| --- | --- |
| AATTAGTC | 0.446 |
| GCATCATA | 0.0926 |
| CATATTGG | -0.027 |
| CATTTGGA | 0.0626 |
| ACGGATTA | 0.1 |
| GAGCAATC | 0.146 |
| ACTCACCA | 0.388 |
| GACTCGCC | 0.371 |
| GATTCAAC | 0.385 |
| GGAAGCCC | -0.374 |
| ACAGTCAA | 0.319 |
| CAGGCATG | -0.133 |
| AATCATCT | 0.453 |
| ACTCAGCC | 0.335 |
| ATGTCTCG | 0.17 |
| AATCACTA | 0.373 |
| GTGGGTTA | 0.103 |
| GACTAACC | 0.44 |
| GGGCCGAA | -0.287 |
| CCCCGTAA | -0.0314 |
| ACTCACAA | 0.395 |
| TGCCCCAA | 0.0126 |
